# Test system: PXR homodimer (NR concentration 270 nM)
# Assay: PBM binding z-score (relative to random genomic background probes); higher = stronger binding; sequences stand for … in GC…GCGATTGACAGCGTAGAATGAAGG
# Summary of the method: (§1)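 Each nuclear receptor dimer, without ligand, was incubated for 1 h on custom Agilent 4×180K protein-binding microarrays. Binding was detected with antibodies against each partner (one per run), and scanned fluorescence was regression-normalized. The binding z-scores are referenced to random human genomic background probes.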
row,Sequence,PBM binding z-score
1,ACTCGGAGGACAAGGGTCAGAGCTACGCCAGTGA,-0.342
2,AGAATTAGGTTATACGTAGATCAGGGAAGAAAGT,0.914
3,ATATGTAGGTTATCGGTTCATTCAGTTTGCGCAT,11.4
4,TCTGCTAGGTCAGTTGGTAAGCTAACGAGCTGCC,-1.11
5,ACTAGCAGGCCAAGGGTCACTCAGGATTAGTCCG,-0.196
6,CCTAGAAGGCCAGGGTCACTCAAGCATTTCGCTT,0.284
7,ATCTCTAGGTAAAGTTCAGTGTAAGATCGATAGA,2.38
8,CTAACTAGGTCAAGGACAGTGAATCTCCGCACGC,0.296
9,ACTATTAGGTGACTTAGGGCAACCGATACGACGC,0.0513
10,CCTACTGGGCCAAAAAGATCATTGATGCCGATAA,-0.298
11,CCAGACAGGTGAAAGGTAACTCGGTCTGGTACGC,-0.111
12,TCTAGTTGGTCAAAGGTCACACATTCGAAATGCG,1.55
13,TCTAGTTGGTCGAAGGTCACACACTCGAAATGCG,1.06
14,ATCTCTAGCTAACCAAGTTCAGTGAATGCCGAAC,1.49
15,CGTCCAAGGTCAGCAAGTCAGTGAAAGCGACGTG,0.119
16,ATCGAAAGGTCGATGTGAGTATAGAGAAAGGGAA,0.123
17,TTACCAAGGTGAACGTCGTTGATCCCTCTGTAGA,-0.305
18,AGAACGAGGGCACGCTGAGTTGATAGCAGAGTAG,-0.0574
19,CATACAGGGTCAGCTAGGCGAGAGTAGGGACGGC,0.199
20,CGTCCATGGTCAATGCTAGGTCAGTGAAAGCATT,-0.367

row,Sequence,PBM binding z-score
1,CCGACTGGTGCAGAAAGGTTACCATACCATCCGG,0.0978
2,ATACGTAGGTTAGCTGGGGTCATTCAGACTAGGC,4.22
3,TCTAGTTGGTCACGGTGGTCACACACGACGGGTA,-0.191
4,ATATGTAGGTTAAGGGTTATTCAGGTTGGTTCGC,1.6
5,TCTGCTACGTCAGTTGGTCAGCTAACGAGCTGCC,-1.18
6,TCATATAGGTAAACAGGGGAAAGTCCGTAAGTTA,0.414
7,ACTATTAGTTGAGACGAGGGCAACCGCTAGGTTG,0.226
8,TCTCTGAGGACACGAAAGGTCAGAGCTCGACATC,0.562
9,CCTAATGGGCCACGAAAGGTCATTGATTCAGTGA,1.32
10,TCTAGTTGGTCAAAGGTCACACGCTCGAAATGCG,2.22
11,CCTATTGGGCCATCAGGTCATTGATATCAACGTT,0.775
12,TGAATGAGGTTAAAGAGCAGGGAACGTGGCGTCG,-0.274
13,GTTCGGAGGACAAGGTCAGAGCTTTGTCCGTAGA,-0.41
14,TCATATAGGTAATACAGGTGAAAGCCGGCATCTA,0.433
15,GCTTACGGGTCAAAGGTTATTGCATGAATAGAAT,0.728
16,TCTAGTAGGTTACCAATGGGGCATTCAGCTTTCT,-0.176
17,CGAACGATGGCATGAGTTGATAGCAAATGCCGAT,-0.0321
18,CCGACTGGGGCCGAAAGGTTACCATACCATCCGG,-0.286
19,CGTCCAAGGTCAAAGGTCAGTTAAGAGATGACGG,1.86
20,CCTAGCAGGCCAGGGTCACTCAAGCATTTCGCTT,-0.595

# Test system: RARa:RXR (NR concentration 270 nM, RXRa partner concentration 90 nM)
# Assay: as above
# Summary of the method: as §1
row,Sequence,PBM binding z-score
1,ACTCGGAGGACAAGGGTCAGAGCTACGCCAGTGA,2.63
2,AGAATTAGGTTATACGTAGATCAGGGAAGAAAGT,0.687
3,ATATGTAGGTTATCGGTTCATTCAGTTTGCGCAT,1.73
4,TCTGCTAGGTCAGTTGGTAAGCTAACGAGCTGCC,0.233
5,ACTAGCAGGCCAAGGGTCACTCAGGATTAGTCCG,4.33
6,CCTAGAAGGCCAGGGTCACTCAAGCATTTCGCTT,3.21
7,ATCTCTAGGTAAAGTTCAGTGTAAGATCGATAGA,1.53
8,CTAACTAGGTCAAGGACAGTGAATCTCCGCACGC,1.87
9,ACTATTAGGTGACTTAGGGCAACCGATACGACGC,0.9
10,CCTACTGGGCCAAAAAGATCATTGATGCCGATAA,-0.562
11,CCAGACAGGTGAAAGGTAACTCGGTCTGGTACGC,1.77
12,TCTAGTTGGTCAAAGGTCACACATTCGAAATGCG,6.86
13,TCTAGTTGGTCGAAGGTCACACACTCGAAATGCG,4.17
14,ATCTCTAGCTAACCAAGTTCAGTGAATGCCGAAC,0.181
15,CGTCCAAGGTCAGCAAGTCAGTGAAAGCGACGTG,3.13
16,ATCGAAAGGTCGATGTGAGTATAGAGAAAGGGAA,2.36
17,TTACCAAGGTGAACGTCGTTGATCCCTCTGTAGA,1.26
18,AGAACGAGGGCACGCTGAGTTGATAGCAGAGTAG,0.83
19,CATACAGGGTCAGCTAGGCGAGAGTAGGGACGGC,3.05
20,CGTCCATGGTCAATGCTAGGTCAGTGAAAGCATT,0.816

row,Sequence,PBM binding z-score
1,CCGACTGGTGCAGAAAGGTTACCATACCATCCGG,1.65
2,ATACGTAGGTTAGCTGGGGTCATTCAGACTAGGC,5.33
3,TCTAGTTGGTCACGGTGGTCACACACGACGGGTA,0.741
4,ATATGTAGGTTAAGGGTTATTCAGGTTGGTTCGC,2.88
5,TCTGCTACGTCAGTTGGTCAGCTAACGAGCTGCC,-0.819
6,TCATATAGGTAAACAGGGGAAAGTCCGTAAGTTA,1.21
7,ACTATTAGTTGAGACGAGGGCAACCGCTAGGTTG,0.773
8,TCTCTGAGGACACGAAAGGTCAGAGCTCGACATC,4.33
9,CCTAATGGGCCACGAAAGGTCATTGATTCAGTGA,5.08
10,TCTAGTTGGTCAAAGGTCACACGCTCGAAATGCG,7.76
11,CCTATTGGGCCATCAGGTCATTGATATCAACGTT,2
12,TGAATGAGGTTAAAGAGCAGGGAACGTGGCGTCG,2.52
13,GTTCGGAGGACAAGGTCAGAGCTTTGTCCGTAGA,2.17
14,TCATATAGGTAATACAGGTGAAAGCCGGCATCTA,1.36
15,GCTTACGGGTCAAAGGTTATTGCATGAATAGAAT,8.16
16,TCTAGTAGGTTACCAATGGGGCATTCAGCTTTCT,0.372
17,CGAACGATGGCATGAGTTGATAGCAAATGCCGAT,-0.0116
18,CCGACTGGGGCCGAAAGGTTACCATACCATCCGG,1.78
19,CGTCCAAGGTCAAAGGTCAGTTAAGAGATGACGG,8.28
20,CCTAGCAGGCCAGGGTCACTCAAGCATTTCGCTT,3.17
